Measurements taken from PubChem BioAssay (NCATS).
Inconclusive results are not listed. The source made the active and inactive calls. Unless noted, calls come from the whole dose curve; as a rule, active = well fitted curve in either direction with a large enough effect (not every such curve was filed as active); inconclusive = small, poorly fitted or top-dose-only effect, or another doubt; inactive = flat fitted curve, though single readings scatter.

Key:
[1] = target: Lysosomal acid glucosylceramidase (Homo sapiens) (UniProt P04062); assay: Glucocerebrosidase-p2 (AID 348; in the data active = potency below about 10 µM; note: potency is the fitted concentration of half-maximal effect); details: purified GBA, blue fluorogenic substrate, 40 min
How it was run: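 Normal human glucocerebrosidase (0.2 nM) with blue fluorogenic substrate (80 uM final) in citrate/phosphate pH 5.9 with 10mM sodium taurocholate, 0.01% tween-20; 40 min RT, NaOH/glycine stop; fluorescence Ex 365/Em 440; AC50 from a titration from 0.6 nM upwards.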

[2] = AP1 Signaling Pathway (AID 357); details: ME-180 AP-1-bla reporter, EGF-induced, beta-lactamase ratio, 5 h; at 7.69 µM (top of the series) unless noted; note: % is set by controls: 0 for no effect and ±100 for the full control effect
How it was run: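 Modulation of EGF-driven AP-1 transcription was assessed with a beta-lactamase reporter in ME-180 cells. Compound and EC50 EGF were co-incubated 5 hours at 37 °C before 2.5-hour CCF4 loading at room temperature and dual-emission reading.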

[3] = NFAT Signaling Pathway (AID 444); details: Jurkat NFAT-bla M1, carbachol, beta-lactamase ratio, 5 h; at 7.69 µM (top of the series) unless noted;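 note: carbachol stimulus at about its EC50 of 1 µM final; % is set by controls: 0 for no effect and ±100 for the full control effect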
How it was run: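 Jurkat cells with NFAT-driven β-lactamase reporter and co-expressed M1 receptor, stimulated with carbachol (final 1 uM, ~EC50), compound titration, 5 h at 37 °C. CCF4 loaded 1 h at RT; 460/530 nm ratio gave %activity and AC50.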

[4] = Stat Signaling Pathway (AID 446); details: ME-180 (cervical carcinoma) SIE beta-lactamase reporter, IL-6 stimulated, 5 h; at 7.69 µM (top of the series) unless noted;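 note: ME-180 cervical cancer cells given 40 pM IL-6 alongside compound; SIE-controlled beta-lactamase reporter measured as 460/530 nm FRET emission ratio; % is set by controls: 0 for no effect and ±100 for the full control effect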
How it was run: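 Compound effects on IL-6-induced STAT reporter activity were measured in ME-180 cells. After overnight culture, cells were co-treated with 40 pM IL-6 for 5 hrs before beta-lactamase substrate loading at room temperature.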

[5] = target: Glucocorticoid receptor (Homo sapiens) (UniProt P04150); assay: GR-GFP Redistribution (AID 450;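 active = compounds whose dose series gives a full or clear partial fitted curve of increased nuclear translocation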; note: potency is the fitted concentration of half-maximal effect); details: U2OS GR-GFP nuclear translocation, laser cytometry, 2 h
[6] = target: Glucocorticoid receptor (Homo sapiens) (UniProt P04150); assay: GR-EFC Redistribution (AID 451; calls by dose curve; note: potency is the fitted concentration of half-maximal effect); details: CHO-K1 GR-EFC translocation, beta-gal luminescence, 2 h
How it was run: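 CHO-K1 cells expressing nuclear EA and GR-ED fragments of b-gal; compounds titrated up to 46 uM final, 2 h at 37 C. GR nuclear translocation read as complemented b-gal luminescence after 1 h RT detection.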

[7] = target: Mitogen-activated protein kinase 10 (Mus musculus) (UniProt Q61831); assay: JNK3 AlphaScreen Assay (AID 530); details: JNK3 lysate, c-Jun phosphorylation; series mostly up to 57.1 µM;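 note: kinase came from lysate of stimulated human HepG2 cells; signal reports phosphorylation of biotinylated GST-cJun 1-79 at Ser73 with 10 µM ATP; % is set by controls: 0 for no effect and ±100 for the full control effect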
How it was run: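 HepG2 lysate (IL-1b/TNFa pre-activated) + biotin-GST-cJun 1-79 + anti-pSer73 cJun; cpd titration, 15 min RT; ATP 10 uM start; Tris pH 7.6, MgCl2, DTT, vanadate; beads in EDTA buffer; AlphaScreen.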

[8] = Primary qHTS for small molecule stabilizers of the endoplasmic reticulum resident proteome: Secreted ER Calcium Modulated Protein (SERCaMP) assay (AID 1508630; active = well fitted curve in the direction sought with a large enough effect; an effect the other way counts as inactive or inconclusive; note: % is set by controls: 0 for no effect and ±100 for the full control effect); details: SH-SY5Y GLuc-SERCaMP (Gaussia luciferase released on ER calcium loss) secretion, thapsigargin, luminescence; series mostly up to 38.4 µM
How it was run: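 The SH-SY5Y reporter protocol was run at 3 concentrations up to 38.3 uM (primary) or 11 concentrations (follow-up): 16 h compound, 100 nM thapsigargin for 4 h, then extracellular luciferase luminescence.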

[9] = target: 3',5'-cyclic-AMP phosphodiesterase 4B (Homo sapiens) (UniProt Q07343); assay: qHTS Assay for Inhibitors of PDE-IV (AID 607; active = well fitted activation curve with a large enough effect in the main read-out, with a control signal flat, not every such curve was filed as active; note: % of control where 0% means no effect); details: HEK293 ACTOne CNG channel cells, membrane potential fluorescence; series mostly up to 22.9 µM
How it was run: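 ACTOne HEK293 cells carry a modified cAMP-gated CNG channel and express endogenous PDE4; plated 1000 cells/well, compounds up to 22.9 uM final. Membrane-potential dye fluorescence (ex 535/em 590) was read; parental cells received 10 uM forskolin + 100 uM RO 20-1724.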

[10] = target: Cytochrome P450 3A4 (Homo sapiens) (UniProt P08684); assay: qHTS Assay for Activators of Cytochrome P450 3A4 (AID 885; active = well fitted curve in the direction sought with a large enough effect; an effect the other way counts as inactive or inconclusive; note: nearly all actives have a fitted effect of over 65% in size); details: recombinant CYP3A4, Luciferin-PPXE luminescence, 60 min; series mostly up to 57.1 µM
How it was run: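 CYP3A4 activity: Luciferin-PPXE O-dealkylation, 25uM substrate, 200mM KPO4, RT throughout. Read-out is luciferase luminescence; higher values reflect activation.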

Lysosomal acid glucosylceramidase (Homo sapiens), sequence (P04062 whole entry, looked up): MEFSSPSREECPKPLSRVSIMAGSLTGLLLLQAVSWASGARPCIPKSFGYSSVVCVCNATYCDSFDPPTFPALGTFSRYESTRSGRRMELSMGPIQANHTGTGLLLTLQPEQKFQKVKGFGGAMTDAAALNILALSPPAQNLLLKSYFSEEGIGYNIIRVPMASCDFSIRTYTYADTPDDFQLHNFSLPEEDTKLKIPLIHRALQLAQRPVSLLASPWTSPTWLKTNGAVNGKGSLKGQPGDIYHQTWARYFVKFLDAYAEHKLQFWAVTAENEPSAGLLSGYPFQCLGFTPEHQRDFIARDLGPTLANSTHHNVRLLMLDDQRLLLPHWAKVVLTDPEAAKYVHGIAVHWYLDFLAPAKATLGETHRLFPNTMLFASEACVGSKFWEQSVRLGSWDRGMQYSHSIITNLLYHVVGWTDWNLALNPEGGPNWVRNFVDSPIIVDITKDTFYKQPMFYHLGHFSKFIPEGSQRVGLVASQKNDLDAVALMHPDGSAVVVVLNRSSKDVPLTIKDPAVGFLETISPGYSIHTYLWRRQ
Glucocorticoid receptor (Homo sapiens), sequence (P04150 whole entry, looked up, the tested form may be a part): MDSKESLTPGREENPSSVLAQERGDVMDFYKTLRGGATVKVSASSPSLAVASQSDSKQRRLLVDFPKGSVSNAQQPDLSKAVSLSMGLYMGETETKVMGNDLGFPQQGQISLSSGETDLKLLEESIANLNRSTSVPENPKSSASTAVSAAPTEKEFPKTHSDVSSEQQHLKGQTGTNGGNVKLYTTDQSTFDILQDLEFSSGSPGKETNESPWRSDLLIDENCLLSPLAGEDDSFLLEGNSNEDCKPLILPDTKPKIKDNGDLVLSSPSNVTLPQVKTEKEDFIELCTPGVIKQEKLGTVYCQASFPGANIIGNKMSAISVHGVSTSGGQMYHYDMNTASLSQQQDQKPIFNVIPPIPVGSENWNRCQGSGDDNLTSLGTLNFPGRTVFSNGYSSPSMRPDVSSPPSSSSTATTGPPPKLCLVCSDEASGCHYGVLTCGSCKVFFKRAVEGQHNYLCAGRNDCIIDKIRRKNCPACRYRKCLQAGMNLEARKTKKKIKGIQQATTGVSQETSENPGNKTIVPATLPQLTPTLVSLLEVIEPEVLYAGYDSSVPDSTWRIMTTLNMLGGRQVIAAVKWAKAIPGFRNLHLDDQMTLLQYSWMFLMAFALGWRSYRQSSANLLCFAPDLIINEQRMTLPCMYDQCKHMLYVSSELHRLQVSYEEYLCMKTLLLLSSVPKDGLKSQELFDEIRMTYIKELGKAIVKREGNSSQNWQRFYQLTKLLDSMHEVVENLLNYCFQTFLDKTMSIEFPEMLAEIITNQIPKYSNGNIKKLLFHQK
3',5'-cyclic-AMP phosphodiesterase 4B (Homo sapiens), sequence (Q07343 whole entry, looked up): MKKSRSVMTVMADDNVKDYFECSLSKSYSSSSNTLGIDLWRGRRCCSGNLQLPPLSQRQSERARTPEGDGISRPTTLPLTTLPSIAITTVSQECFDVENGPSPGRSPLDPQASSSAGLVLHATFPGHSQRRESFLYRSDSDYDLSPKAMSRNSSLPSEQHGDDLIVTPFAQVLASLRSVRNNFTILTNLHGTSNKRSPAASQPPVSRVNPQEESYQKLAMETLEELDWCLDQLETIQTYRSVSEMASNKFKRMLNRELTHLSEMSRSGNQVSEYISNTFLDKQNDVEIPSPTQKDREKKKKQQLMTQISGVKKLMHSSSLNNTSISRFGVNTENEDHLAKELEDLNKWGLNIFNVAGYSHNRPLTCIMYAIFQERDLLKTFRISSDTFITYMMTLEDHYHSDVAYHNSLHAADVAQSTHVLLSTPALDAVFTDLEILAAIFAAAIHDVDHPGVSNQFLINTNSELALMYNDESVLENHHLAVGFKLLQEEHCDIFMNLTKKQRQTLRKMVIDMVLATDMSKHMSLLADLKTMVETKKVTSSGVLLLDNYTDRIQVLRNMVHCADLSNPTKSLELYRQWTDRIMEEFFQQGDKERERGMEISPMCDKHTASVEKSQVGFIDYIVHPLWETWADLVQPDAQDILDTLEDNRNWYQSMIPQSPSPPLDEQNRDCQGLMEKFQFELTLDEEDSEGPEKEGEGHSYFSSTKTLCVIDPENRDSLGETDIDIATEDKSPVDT
Cytochrome P450 3A4 (Homo sapiens), sequence (P08684 whole entry, looked up): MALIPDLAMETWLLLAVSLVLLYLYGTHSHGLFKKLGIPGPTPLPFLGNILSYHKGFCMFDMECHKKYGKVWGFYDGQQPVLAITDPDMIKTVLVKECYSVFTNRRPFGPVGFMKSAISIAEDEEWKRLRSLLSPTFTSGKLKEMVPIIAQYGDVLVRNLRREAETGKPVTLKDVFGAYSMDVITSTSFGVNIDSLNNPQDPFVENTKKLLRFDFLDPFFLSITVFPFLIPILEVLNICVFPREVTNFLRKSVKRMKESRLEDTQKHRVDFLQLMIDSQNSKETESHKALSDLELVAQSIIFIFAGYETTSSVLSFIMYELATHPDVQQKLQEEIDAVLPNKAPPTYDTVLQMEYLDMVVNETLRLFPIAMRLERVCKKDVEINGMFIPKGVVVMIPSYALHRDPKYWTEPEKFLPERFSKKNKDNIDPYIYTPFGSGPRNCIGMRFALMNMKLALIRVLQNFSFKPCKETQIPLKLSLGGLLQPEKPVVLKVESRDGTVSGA

COc1ccc(Oc2ncc3nc(C)c(=O)n(CCc4ccccc4)c3n2)cc1
inactive: Potency [1] > 11.4 µM | activity change, negative = inhibition [2] 18.2% | activity change, negative = inhibition [3] 0.509% | activity, negative = inhibition [4] 2.93% | Potency [5] > 9.22 µM | Potency [6] > 46 µM | Potency [7] | outcome [8]

COc1ncc2nc(-c3cc(F)cc(F)c3)c(=O)n(Cc3cccs3)c2n1
inactive: Potency [1] > 11.4 µM | activity change, negative = inhibition [2] 14.2% | activity change, negative = inhibition [3] -10.4% | activity, negative = inhibition [4] 4.55% | Potency [5] > 9.22 µM | Potency [6] > 46 µM | Potency [7] | Potency [9] | outcome [8]

COc1cccc(Cn2c(=O)c(-c3cccs3)nc3cnc(Nc4ccccc4)nc32)c1
inactive: Potency [1] > 11.4 µM | activity change, negative = inhibition [2] -5.18% | activity change, negative = inhibition [3] -18.8% | activity, negative = inhibition [4] -0.21% | Potency [5] > 9.22 µM | Potency [6] > 46 µM | Potency [7] | outcome [8]

COc1cccc(Cn2c(=O)c(-c3cc(F)cc(F)c3)nc3cnc(OC)nc32)c1
inactive: Potency [1] > 11.4 µM | activity change, negative = inhibition [2] -16.9% | activity change, negative = inhibition [3] -18.1% | activity, negative = inhibition [4] -4.81% | Potency [5] > 9.22 µM | Potency [6] > 46 µM | Potency [7] | Potency [9] | outcome [8]

O=c1c(-c2cccc(Cl)c2)nc2cncnc2n1Cc1ccc(F)cc1
inactive: Potency [1] > 11.4 µM | activity change, negative = inhibition [2] -7.68% | activity change, negative = inhibition [3] -0.975% | activity, negative = inhibition [4] -5.55% | Potency [5] > 9.22 µM | Potency [6] > 46 µM | Potency [7] | Potency [10] | outcome [8]

COc1cccc(Cn2c(=O)c(C)nc3cnc(Oc4ccccc4)nc32)c1
inactive: Potency [1] > 11.4 µM | activity change, negative = inhibition [2] -12.2% | activity change, negative = inhibition [3] -3.17% | activity, negative = inhibition [4] -2.47% | Potency [5] > 9.22 µM | Potency [6] > 46 µM | Potency [7] | outcome [8]

COc1ccc(-c2nc3cnc(OC)nc3n(Cc3ccc(F)cc3)c2=O)cc1
inactive: Potency [1] > 11.4 µM | activity change, negative = inhibition [2] 8.95% | activity change, negative = inhibition [3] -6.96% | activity, negative = inhibition [4] 5.66% | Potency [5] > 9.22 µM | Potency [6] > 46 µM | Potency [7] | outcome [8]
